# Screening results: PubChem, several laboratories
# Hits are enriched below; roughly 2% of the tested compounds scored in any of these assays.
# HGIII-sPLA2 inh – Inhibits HGIII-sPLA2 liposome hydrolysis, primary screen; QFRET BODIPY PC-A2 liposome hydrolysis, fluorescence; inhibition, % at 12.2 µM; 370,000 tested, 0.56% active; AID 743126;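 active = inhibition above mean plus 3 SD of compounds lying within the high and low control bounds, cut at about 19% in these data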;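 note: 0% = median of test compound wells and 100% = no enzyme DMSO wells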
# NALP1 yeast inh – inhibitors of NALP1 inflammasome in yeast. S. cerevisiae NALP1/ASC/caspase-1 growth, X-gal OD620, 72 h. inhibition, % at 10 µM. 280,000 tested, 0.61% active. AID 2071; in the data active = inhibition mostly above about 24%, no sharp cut-off; inactive = mostly below about 32%
# A3G deaminase – APOBEC3G (human) deaminase inhibition; Q9HC16; recombinant A3G, ssDNA deamination FAM/TAMRA fluorescence; inhibition, % at 20 µM; 330,000 tested, 0.28% active; AID 493012;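 active = inhibition of at least 40% at 20 µM, with no more than 30% in the related APOBEC3A deaminase screen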;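 note: plate controls were DMSO wells with A3G for no effect and wells lacking A3G enzyme for full effect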
# Fh CTSL1 inh – counter-screen for PFM18AAP inhibitors: inhibitors of F. hepatica cathepsin L1 | recombinant F. hepatica cathepsin L1, Z-Leu-Arg-MCA fluorescence | 300,000 tested, 0.49% active | inhibition, % at 5.96 µM;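 active = inhibition above the mean of all tested compounds plus 3 SD, set per screening campaign, cut at about 17% in these data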;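 note: 0% = plate median of test compound wells and 100% = 1 µM Z-Phe-Ala-diazomethylketone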
# A3A deaminase – human APOBEC3A DNA deaminase inhibition; P31941; inhibition, % at 20 µM; 330,000 tested, 0.41% active; recombinant A3A, FAM/TAMRA ssDNA deamination fluorescence;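 active = at least 40% inhibition at 20 µM here, with at most 30% in a related deaminase screen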;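 note: plate controls were A3A with DMSO for no effect and wells lacking A3A enzyme for full effect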
# Target sequence (P31941 whole entry, looked up): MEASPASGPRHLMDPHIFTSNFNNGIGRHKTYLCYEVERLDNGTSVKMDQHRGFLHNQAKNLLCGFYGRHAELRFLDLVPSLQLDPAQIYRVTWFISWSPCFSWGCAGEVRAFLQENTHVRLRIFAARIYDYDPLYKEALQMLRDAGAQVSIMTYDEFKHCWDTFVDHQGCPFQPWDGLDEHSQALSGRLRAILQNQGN
# An asterisk follows results filed as active; nt = no result shown.
SMILES,HGIII-sPLA2 inh,NALP1 yeast inh,A3G deaminase,Fh CTSL1 inh,A3A deaminase
Cc1ccc(-c2cc(-c3nnc(SCC(=O)N4CCOCC4)n3N)[nH]n2)cc1,0,nt,nt,nt,nt
CCN1CCN(c2ncnc3c2sc(=S)n3-c2ccccc2)CC1,-3,44*,-5,0,-2
Cn1c(Cc2cccs2)nnc1SCC(=O)Nc1ccc2cn[nH]c2c1,0,nt,nt,nt,nt
Cn1c(=O)cc(OCCCC(=O)Nc2cc(-c3cn[nH]c3)ccn2)c2ccccc21,-3,nt,nt,nt,nt
O=C(OC12CCCN(C1)/C(=C/c1cccnc1)C2)C1CCCCC1 (stereo not given),4,nt,nt,nt,nt
CCc1ccccc1NC(=O)CSc1nnc([C@H](CCSC)NC(=O)OC(C)(C)C)o1,8,12,-5,54*,-1
CCOc1ccc(-c2c(C(=O)N/N=C/c3cccc(Br)c3)nnn2-c2nonc2N)cc1,-8,37*,1,6,-2
CCCCCCC12Cc3cc(OC)c(OC)cc3C(O1)C1=C(O2)C(C)(C)CCC1=O (stereo not given),-17,nt,nt,nt,nt
CCOc1ccc(/C=C2\C(=O)c3ccccc3OC2c2ccccc2)cc1 (stereo not given),4,28*,-1,-13,-1
CC(C)C(=O)NNC(=O)CSc1ncnc2c1cnn2-c1ccccc1Cl,-2,19,-7,44*,-4
CC(C)C[C@H](NC(C)(C)C(=O)NC1CCCCC1)C(=O)NCCc1c[nH]c2ccccc12,-53,nt,nt,nt,nt
OC(c1ccccc1)C1(c2ccccc2)CCN(Cc2ccccc2)CC1 (stereo not given),-11,nt,nt,nt,nt
O=[N+]([O-])c1ccc(/C=N/n2cnc3ccccc32)s1,10,54*,1,16,2
O=C(NCCCN1CCOCC1)C(C(=O)c1ccccc1)n1ccccc1=O (stereo not given),2,40*,-12,2,-3
CC(C)c1cc(C(=O)N(C2CCCCC2)C2CCCCC2)no1,3,nt,nt,nt,nt
CCOC(=O)c1cnc(-c2ccccc2)nc1N1CCOCC1,4,-10,-7,2,-5
O=C(COCC(=O)Nc1cccc(C(F)(F)F)c1)Nc1cccc(C(F)(F)F)c1,-7,38*,0,6,3
Cc1oc(-c2cccc(Cl)c2)nc1CS(=O)(=O)CC(=O)NCCN1CCOCC1,-14,-14,-5,-2,-2
CC(=O)Nc1ccc(C(=O)/C=C/c2ccco2)cc1,-4,38,4,22*,13
CCOc1ccc(CCNC(=O)C2CCN(c3nnc(-n4cccc4)s3)CC2)cc1,10,42*,-5,3,-2
O=c1c([N+](=O)[O-])c(N2CCCCC2)c2ccccc2n1-c1ccccc1,nt,36*,-1,2,3
COC(=O)c1ccc(NCc2c(O)ccc(O)c2Br)cc1Cl,34*,nt,nt,nt,nt
O=C(CCC1CCCC1)c1c(O)c2ccccc2oc1=O,9,40*,2,6,2
CC[n+]1c(C)sc2c3ccsc3ccc21,2,-11,20,-1,29
Cc1cc(N2CCC(C)CC2)nc(-c2ccccc2O)n1,7,30,-3,3,1
SMILES,HGIII-sPLA2 inh,NALP1 yeast inh,A3G deaminase,Fh CTSL1 inh,A3A deaminase
O=S(=O)(c1ccc(S(=O)(=O)N2CCCC2)cc1)N1CCCCC1,nt,11,-10,-2,-1
CC1(C)Cc2cccc(C(=O)NCc3ccco3)c2O1,-1,-14,-4,4,0
O=C(N/C(=C/C=C/c1ccccc1)C(=O)N1CCCCC1)c1ccc([N+](=O)[O-])cc1,-5,-3,-9,18*,-3
COc1ccc(N2CCN(C(=O)C(NC(=O)c3c(F)cccc3F)C(C)C)CC2)cc1 (stereo not given),7,27,-7,26*,-4
O=C(c1ccccc1)c1ccc(OCCOCCN2CCN(Cc3ccccc3)CC2)cc1,-14,38*,-3,1,0
O=C(O)C1C2C=CC(C2)C1C(=O)NCc1ccc(Cl)c(Cl)c1 (stereo not given),-3,47*,-1,-2,1
CC(=O)OC12CCCN(C1)/C(=C/c1cccc(N(C)C)c1)C2 (stereo not given),11,nt,nt,nt,nt
CN(C)c1ccc(N=C/C=C2/N(C)c3ccccc3C2(C)C)cc1,6,54*,nt,nt,nt
CSc1nc2c(c(=O)n1-c1ccc(C)cc1)SCC2,9,28*,0,5,5
N#C/C(=N\Nc1cccc(C(F)(F)F)c1)C(=O)c1ccsc1,-54,40*,9,6,1
Cc1cc(C(=O)CCl)c(C)n1CCc1ccccc1,-1,-48,-9,17*,-3
C=C(CC)C(=O)c1ccc(OCC(=O)O)c(Cl)c1Cl,-9,78*,-9,-3,-4
